# Key:
# [1] = tested on: Tyrosine-protein kinase ABL1 (Homo sapiens), P00519 [T315I]; details: at 1 µM
# [2] = tested on: Tyrosine-protein kinase ABL1 (Homo sapiens), P00519 [Y253F]; details: at 0.1 µM
# [3] = tested on: Tyrosine-protein kinase ABL1 (Homo sapiens), P00519 [Y253F]; details: at 1 µM
# [4] = target: Tyrosine-protein kinase ABL1 (Homo sapiens) (UniProt P00519); details: at 0.1 µM
# [5] = target: Tyrosine-protein kinase ABL1 (Homo sapiens) (UniProt P00519); details: at 1 µM
# [6] = target: ALK tyrosine kinase receptor (Homo sapiens) (UniProt Q9UM73); details: at 0.1 µM
# [7] = target: ALK tyrosine kinase receptor (Homo sapiens) (UniProt Q9UM73); details: at 1 µM
# [8] = target: Tyrosine-protein kinase ABL2 (Homo sapiens) (UniProt P42684); details: at 0.1 µM
# [9] = target: Tyrosine-protein kinase ABL2 (Homo sapiens) (UniProt P42684); details: at 1 µM
# [10] = target: Tyrosine-protein kinase receptor UFO (Homo sapiens) (UniProt P30530); details: at 0.1 µM;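 also: values are mean percent inhibition of AXL from the GSK PKIS screen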
# Chain of Tyrosine-protein kinase receptor UFO (Homo sapiens) (P30530 whole entry): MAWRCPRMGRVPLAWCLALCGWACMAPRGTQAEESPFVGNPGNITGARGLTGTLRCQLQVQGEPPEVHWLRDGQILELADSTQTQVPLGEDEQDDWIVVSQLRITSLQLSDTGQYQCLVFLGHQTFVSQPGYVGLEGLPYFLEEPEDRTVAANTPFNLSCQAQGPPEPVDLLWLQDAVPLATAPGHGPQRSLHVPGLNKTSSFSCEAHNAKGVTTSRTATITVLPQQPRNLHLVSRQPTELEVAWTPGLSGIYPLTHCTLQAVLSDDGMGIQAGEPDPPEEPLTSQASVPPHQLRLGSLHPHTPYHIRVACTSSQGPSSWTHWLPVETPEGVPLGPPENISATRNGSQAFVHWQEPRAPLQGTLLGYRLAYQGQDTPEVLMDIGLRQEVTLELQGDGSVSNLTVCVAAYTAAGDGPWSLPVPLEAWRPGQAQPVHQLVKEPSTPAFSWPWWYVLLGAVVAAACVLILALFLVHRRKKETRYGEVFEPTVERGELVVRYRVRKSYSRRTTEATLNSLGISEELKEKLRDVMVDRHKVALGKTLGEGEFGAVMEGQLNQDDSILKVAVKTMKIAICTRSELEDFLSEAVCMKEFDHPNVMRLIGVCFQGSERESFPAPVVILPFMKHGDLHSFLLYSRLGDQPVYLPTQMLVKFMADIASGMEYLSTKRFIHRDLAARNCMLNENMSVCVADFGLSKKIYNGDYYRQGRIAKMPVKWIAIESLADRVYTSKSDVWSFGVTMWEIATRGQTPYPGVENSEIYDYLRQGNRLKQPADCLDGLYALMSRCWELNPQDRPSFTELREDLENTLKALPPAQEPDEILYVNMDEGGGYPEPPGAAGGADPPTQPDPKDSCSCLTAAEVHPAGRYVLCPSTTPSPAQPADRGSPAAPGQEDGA
# Chain of Tyrosine-protein kinase ABL2 (Homo sapiens) (P42684 whole entry): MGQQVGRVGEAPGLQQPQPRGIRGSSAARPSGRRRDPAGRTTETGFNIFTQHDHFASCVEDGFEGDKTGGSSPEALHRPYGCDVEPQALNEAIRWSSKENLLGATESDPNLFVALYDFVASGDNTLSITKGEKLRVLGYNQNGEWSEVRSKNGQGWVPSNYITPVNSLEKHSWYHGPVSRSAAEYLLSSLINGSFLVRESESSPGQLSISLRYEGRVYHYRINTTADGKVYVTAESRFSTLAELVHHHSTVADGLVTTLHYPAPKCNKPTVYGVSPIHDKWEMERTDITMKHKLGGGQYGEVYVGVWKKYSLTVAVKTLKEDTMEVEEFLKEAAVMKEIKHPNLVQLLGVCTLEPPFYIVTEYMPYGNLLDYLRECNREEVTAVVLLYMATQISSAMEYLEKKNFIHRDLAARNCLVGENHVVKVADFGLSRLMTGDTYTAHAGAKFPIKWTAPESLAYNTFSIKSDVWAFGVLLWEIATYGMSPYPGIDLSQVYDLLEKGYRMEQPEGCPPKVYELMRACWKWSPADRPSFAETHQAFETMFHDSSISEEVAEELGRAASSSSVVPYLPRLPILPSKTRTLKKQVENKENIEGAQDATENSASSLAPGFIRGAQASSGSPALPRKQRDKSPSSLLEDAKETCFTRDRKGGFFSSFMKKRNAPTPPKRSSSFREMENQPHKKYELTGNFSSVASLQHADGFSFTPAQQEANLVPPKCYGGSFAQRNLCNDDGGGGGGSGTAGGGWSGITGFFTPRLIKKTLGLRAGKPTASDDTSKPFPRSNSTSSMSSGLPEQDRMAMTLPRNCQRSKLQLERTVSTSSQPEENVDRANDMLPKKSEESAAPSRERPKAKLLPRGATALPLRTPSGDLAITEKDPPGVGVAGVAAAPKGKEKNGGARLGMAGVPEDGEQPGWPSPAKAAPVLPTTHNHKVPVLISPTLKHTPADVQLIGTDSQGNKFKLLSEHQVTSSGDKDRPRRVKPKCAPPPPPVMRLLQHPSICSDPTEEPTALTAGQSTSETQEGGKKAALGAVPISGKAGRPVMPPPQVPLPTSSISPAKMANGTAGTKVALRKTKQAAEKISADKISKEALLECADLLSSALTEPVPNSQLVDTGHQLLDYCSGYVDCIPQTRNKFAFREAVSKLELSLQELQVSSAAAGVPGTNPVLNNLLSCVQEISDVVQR
# Chain of ALK tyrosine kinase receptor (Homo sapiens) (Q9UM73 19-1620 limits assumed): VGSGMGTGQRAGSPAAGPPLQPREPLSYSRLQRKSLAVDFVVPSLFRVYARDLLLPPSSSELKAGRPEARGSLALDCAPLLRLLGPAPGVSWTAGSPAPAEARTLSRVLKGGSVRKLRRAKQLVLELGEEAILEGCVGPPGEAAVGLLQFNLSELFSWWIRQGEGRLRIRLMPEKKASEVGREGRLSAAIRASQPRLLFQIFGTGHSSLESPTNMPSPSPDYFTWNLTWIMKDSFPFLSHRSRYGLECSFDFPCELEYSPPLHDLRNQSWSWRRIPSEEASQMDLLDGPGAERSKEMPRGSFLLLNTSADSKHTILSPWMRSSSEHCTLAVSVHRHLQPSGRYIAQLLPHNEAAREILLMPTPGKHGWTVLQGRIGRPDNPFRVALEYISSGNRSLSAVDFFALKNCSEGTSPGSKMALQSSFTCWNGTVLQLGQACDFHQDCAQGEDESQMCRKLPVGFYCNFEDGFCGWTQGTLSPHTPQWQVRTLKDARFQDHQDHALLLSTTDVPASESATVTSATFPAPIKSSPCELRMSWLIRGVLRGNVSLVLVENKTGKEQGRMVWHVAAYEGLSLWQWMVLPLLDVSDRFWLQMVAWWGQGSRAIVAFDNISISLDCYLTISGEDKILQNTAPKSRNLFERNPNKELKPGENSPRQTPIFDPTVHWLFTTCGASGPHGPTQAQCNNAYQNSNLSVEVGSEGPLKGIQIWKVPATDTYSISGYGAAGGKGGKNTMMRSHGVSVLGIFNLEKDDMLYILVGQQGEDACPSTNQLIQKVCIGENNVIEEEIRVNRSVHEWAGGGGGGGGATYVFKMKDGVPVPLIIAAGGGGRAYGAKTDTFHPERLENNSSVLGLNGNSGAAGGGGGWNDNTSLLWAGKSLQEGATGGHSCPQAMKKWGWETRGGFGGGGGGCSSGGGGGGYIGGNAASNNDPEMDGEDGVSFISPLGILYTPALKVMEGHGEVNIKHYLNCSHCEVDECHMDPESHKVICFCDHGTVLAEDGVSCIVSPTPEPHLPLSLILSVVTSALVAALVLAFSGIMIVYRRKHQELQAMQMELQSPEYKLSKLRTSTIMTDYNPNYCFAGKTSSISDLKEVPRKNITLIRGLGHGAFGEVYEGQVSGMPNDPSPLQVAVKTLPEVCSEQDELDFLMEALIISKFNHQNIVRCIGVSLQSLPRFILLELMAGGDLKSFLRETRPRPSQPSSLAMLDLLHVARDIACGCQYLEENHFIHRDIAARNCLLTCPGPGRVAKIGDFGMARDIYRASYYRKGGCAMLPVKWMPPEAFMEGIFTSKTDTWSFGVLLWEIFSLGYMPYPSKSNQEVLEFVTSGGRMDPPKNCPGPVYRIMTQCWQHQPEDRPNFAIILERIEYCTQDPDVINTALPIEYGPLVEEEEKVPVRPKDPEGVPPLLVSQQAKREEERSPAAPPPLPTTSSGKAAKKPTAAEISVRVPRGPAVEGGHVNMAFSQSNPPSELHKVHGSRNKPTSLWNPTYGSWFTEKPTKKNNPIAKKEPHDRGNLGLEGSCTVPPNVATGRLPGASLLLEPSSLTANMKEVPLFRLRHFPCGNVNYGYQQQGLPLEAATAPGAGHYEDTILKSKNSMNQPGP
SMILES,inhibition [1] [%],inhibition [2] [%],inhibition [3] [%],inhibition [4] [%],inhibition [5] [%],inhibition [6] [%],inhibition [7] [%],inhibition [8] [%],inhibition [9] [%],inhibition [10] [%]
CS(=O)(=O)CCNCc1nc(-c2ccc3ncnc(Nc4ccc(OCc5cccc(C(F)(F)F)c5)cc4)c3c2)cs1,1.2,1.32,0.85,3.97,6.56,2.68,6.49,1.49,4.56,-5.39
CCS(=O)(=O)c1ccc(OC)c(Nc2nccc(N(C)c3ccc4c(C)n[nH]c4c3)n2)c1,15,66.4,92.3,58,78.5,4.29,12.4,42,73.9,-6.66
NC(=O)c1sc(-n2cnc3ccccc32)cc1OCc1ccccc1Br,4.17,2.98,5.62,4.27,9.67,4.26,6.94,4.44,7.23,-6.14
[O-][S+]1CCN(Cc2ccc(-c3ccc4ncnc(Nc5ccc(OCc6ccccc6)c(Cl)c5)c4c3)o2)CC1,1.03,0.95,2.06,2.3,4.26,2.04,8.58,1.82,3.39,-2.39
Cc1ccc2c(-c3ccnc(Nc4ccc5c(c4)OCCO5)n3)c(-c3ccc(C(F)(F)F)cc3)nn2n1,-0.15,0.22,4.3,2.59,4.52,2.45,1.5,2.56,5,0.41
N#Cc1cccc(Nc2nccc(-c3cnn4ncccc34)n2)c1,34.2,12.6,49.8,13.6,47.5,4.04,18.7,11.9,44.3,-0.03
NS(=O)(=O)c1ccc(NC=C2C(=O)Nc3ccc4ncsc4c32)cc1,61.6,10.6,48.7,7.95,44.8,7.33,32.2,5.56,31.4,-4.15
Cc1nc(-c2ccccc2)n2nc(NCCCN3CCOCC3)ncc12,7.48,1.75,3.67,5.87,5.41,2.79,4.11,2.85,4.35,-1.08
C[C@@H](Oc1cc(-n2cnc3ccc(OC[C@@H](O)CO)cc32)sc1C(N)=O)c1ccccc1Cl,12.4,-0.46,10.3,-0.45,11.7,-0.7,4.65,0.97,7.64,2.21
COc1cccc(-n2ncc3c(N/N=C/c4ccc(S(C)(=O)=O)cc4)ncnc32)c1,87,86.2,94.7,62,73,-3.22,-1.6,45.4,61.7,-1.8
NS(=O)(=O)c1cccc(-c2cc3ccncc3cc2OCc2ccccc2)c1,2.66,2.88,5.09,4.3,12.2,2.82,7.12,4.36,15.2,-7.61
Cc1cc(O)cc(C)c1/C=C/c1cncc(C(=O)N(C)C)c1,1.49,2.53,14.2,6.26,17.9,1.7,3.57,4.85,12,-0.49
COc1cc(/C=N/Nc2ncnc3c2cnn3C(C)C)ccc1O,47.8,37,82.2,23.3,73.7,0.72,4.12,16.7,68.5,-0.67
COC(=O)c1ccc2c(c1)C(=Cc1cc(Br)c(O)c(Br)c1)C(=O)N2,2.87,2.56,15.9,7.83,21.2,5.2,15,5.66,15.4,-5.02
NS(=O)(=O)c1cccc(Nc2cc(-c3ccc(F)cc3)n[nH]2)c1,9,4.2,17,3.39,12.4,1.3,2.54,3.38,9.78,-0.57
N#Cc1c(NC(=O)c2ccccc2F)sc2c1CCCC2,0.12,-0.24,0.05,0.07,1.47,-1.14,1.02,-0.22,1.82,1.78
c1ccc(Nc2ncc(-c3ccccc3)o2)cc1,7.7,5.14,16.3,4.09,16.5,2.99,3.91,5.2,22.7,-3.91

SMILES,inhibition [1] [%],inhibition [2] [%],inhibition [3] [%],inhibition [4] [%],inhibition [5] [%],inhibition [6] [%],inhibition [7] [%],inhibition [8] [%],inhibition [9] [%],inhibition [10] [%]
Cc1ccc(Nc2ccnc(Nc3cccc(C(N)=O)c3)n2)cc1O,39.8,80.4,94.1,56.4,79.5,-0.94,10.9,50.8,77.1,-5.49
NS(=O)(=O)c1ccc(-c2cc3ccncc3cc2OCc2ccccc2)cc1,3.49,5.3,3.98,3.52,7.38,4.77,15.5,3.51,6.27,-5.69
Cc1ccc(O)cc1Nc1ccnc2ccc(S(C)(=O)=O)cc12,18.4,94.9,96.8,81.3,85.5,2.56,8.35,80.8,–,-7.59
ON=C1CCc2cc(-c3nc(C4CCNCC4)[nH]c3-c3ccncc3)ccc21,1.59,0.98,1.65,1.37,4.12,2.45,4.92,2.12,6.46,-1.8
COc1cc2ncnc(Nc3ccc(C)c(O)c3)c2cc1OC,68.2,53.7,89.5,36.1,78.5,4.66,13.8,15.8,65.2,-6.97
Nc1nccc(C#Cc2cncnc2Nc2ccc(OCc3cccc(F)c3)c(Cl)c2)n1,2.7,3.75,2.69,4.16,9.58,3.59,6.28,3.79,3.33,-7.36
CCn1c(-c2nonc2N)nc2ccc(F)cc21,5.94,2.99,6.49,3.48,3.51,5.2,5.27,3.97,6.07,-7.61
COC(=O)c1cncc(/C=C/c2c(C)cc(O)cc2C)c1,5.95,13.9,60.9,11,62.9,2.92,4.4,12.5,57.4,-3.94
COc1cc2ncnc(Nc3ccc4c(cnn4Cc4ccccc4)c3)c2cc1OC,7.47,2.86,4.15,3.47,3.36,1.67,3.06,0.85,4.75,-3.79
O=C1Nc2ccc(-c3cccnc3)cc2C1=Cc1cc(Br)c(O)c(Br)c1,2.94,5.16,7.7,3.97,8.78,4.13,9.22,3.5,5.72,-3.55
OCc1ccc(-c2nc(-c3ccccn3)c(-c3ccc4c(c3)OCO4)[nH]2)cc1,0.39,4.74,4.83,8.07,12.3,3.63,8.19,5.94,–,-6.62
Nc1nccc(-c2c(-c3ccc(F)cc3)nn3cc(C(F)(F)F)ccc23)n1,1.21,1.01,-0.43,0.6,0.4,3.84,5.16,2.16,3.62,0.67
CCOc1nccc2c1nc(-c1nonc1N)n2CC,6.12,1.56,6.81,4.96,14.6,2.69,5.24,3.48,11.2,0.71
CCn1c(-c2nonc2N)nc2c(C#CC(C)(C)O)nc(OCCNC)cc21,4.21,1.69,4.64,4.99,5.14,2.7,3.58,1.91,4.33,-7.46
Nc1nccc(-c2c(-c3ccc(F)cc3)ncn2CCCN2CCOCC2)n1,3.9,3.98,6.6,2.4,7.25,2.67,4.91,2.67,0.55,-5.59
Cc1ccc2c(c1)/C(=N/Nc1ccc(S(N)(=O)=O)cc1)C(=O)N2,7.37,-0.42,7.64,0.83,8.09,0.89,2.77,3.63,12.1,-1.65
Cc1ccc(NC(=O)CC2CC2)cc1-c1ccc(C(=O)NCC2CC2)cc1,2.68,5.1,5.33,6.36,8.53,1.68,3.58,8.79,7.68,-3.14
